In the library only some 21% were active in any assay of this set; here they are far more common.
DRD3 agonist – D3 dopamine receptor (human) agonism | P35462 | D3R DiscoveRx beta-arrestin cells, luminescence, 90 min | max activation, % | 410,000 tested, 0.58% active | AID 652048; in the data active means max activation above about 30%
Target sequence (P35462 whole entry, looked up): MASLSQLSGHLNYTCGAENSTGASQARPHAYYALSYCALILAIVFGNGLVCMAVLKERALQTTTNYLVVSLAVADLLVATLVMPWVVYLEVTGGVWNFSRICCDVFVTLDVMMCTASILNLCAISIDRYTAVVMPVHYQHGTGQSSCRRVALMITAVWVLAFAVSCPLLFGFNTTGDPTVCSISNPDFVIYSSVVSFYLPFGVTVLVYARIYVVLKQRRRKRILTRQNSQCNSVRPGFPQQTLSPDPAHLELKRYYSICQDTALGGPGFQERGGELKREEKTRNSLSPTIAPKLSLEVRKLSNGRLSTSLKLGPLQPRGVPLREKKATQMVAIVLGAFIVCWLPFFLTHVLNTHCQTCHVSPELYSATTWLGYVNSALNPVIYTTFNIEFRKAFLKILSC
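Agonist-mode cell screen: cells plated at 1500/well and incubated overnight at 37 °C, then exposed to library compounds for 90 min at 37 °C. Detection reagent was added for 30–60 min at room temperature, and luminescence was read.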
ClpP mod – qHTS Assay for Activators of ClpP; ATP-dependent Clp protease proteolytic subunit (Bacillus subtilis (strain 168)), P80244; purified B. subtilis ClpP, FRET peptide cleavage, 20 min; Potency, µM (top dose mostly 57.5 µM); 340,000 tested, 1.9% active; AID 651965, 2013; active means well fitted falling curve with a large enough effect; inconclusive means small, poorly fitted or top-dose-only effect; inactive means no such curve, though single readings can be large or run the other way; further: the source files actives as falling curves though it sought activators and does not explain the sign; nearly all actives have a fitted effect of over 65% in size
Target sequence (P80244 whole entry, looked up): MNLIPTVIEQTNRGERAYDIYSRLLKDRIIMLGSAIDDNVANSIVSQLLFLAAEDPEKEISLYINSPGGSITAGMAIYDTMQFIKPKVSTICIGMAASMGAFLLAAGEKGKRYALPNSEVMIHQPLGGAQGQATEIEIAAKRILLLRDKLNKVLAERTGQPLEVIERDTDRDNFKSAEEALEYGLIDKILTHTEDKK
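ClpP 10 microg/mL final, pH 8 Tris/KCl buffer with BSA, glycerol, Tween-20; compound pinned in; FRET-FV substrate; RT 20 min; Ex320/Em430; ΔFRET vs ADEP 5.8 microM, DMSO, no enzyme.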
IL1B secr inh – inflammasome signaling inhibition, IL-1 beta readout; activity change, % at 57.5 µM; 360,000 tested, 4.7% active; THP-1 LPS/ATP IL-1B secretion, AlphaLISA, 16 h; active compounds read low; in the data active means activity change below about -50%; inconclusive means mostly about -30% to -49%
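Secreted IL-1B measured by AlphaLISA bead assay after 16 h compound exposure of THP-1 cells; compounds (final up to 57.5 uM) added 1 h before LPS (250 ng/mL) and ATP (1.25 mM) stimulation; lower signal means less secretion.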
DRD3 antagonist – blocks the human D3 dopamine receptor; P35462; D3R cells, DiscoveRx beta-arrestin luminescence, antagonist mode; active compounds read low; max response, negative = inhibition, %; 360,000 tested, 2.5% active; in the data active means max response below about -50%; inconclusive means no clear call, values can overlap the other calls
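Cells plated overnight at 1500 cells/well, then exposed to library compounds with dopamine controls for 90 minutes at 37 degrees C. DiscoveRx reagent added for 30–60 minutes at room temperature; luminescence read, quantitative HTS format.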
TDP1 cell noCPT – qHTS for Inhibitors of human tyrosyl-DNA phosphodiesterase 1 (TDP1): qHTS in cells in absence of CPT; DT40 Tdp1-/- hTDP1 cells, no CPT, ATP luminescence, 48 h; Potency, µM (series often up to 46.2 µM), hits mostly inhibitors; 420,000 tested, 15% active; further: nearly all actives have a fitted effect of over 55% in size
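Stably hTDP1-transfected Tdp1-null chicken DT40 cells were treated with library compounds minus camptothecin and grown for at least 48 hr at 37 °C, after which cellular ATP was quantified by luminescence.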
DT40 TDP1 CPT – growth inhibition of DT40 Tdp1-/-;hTDP1 cells with camptothecin (screen for TDP1 inhibitors) | chicken DT40 Tdp1-/-;hTDP1 cells + 20 nM CPT, ATP luminescence, 48 h | Potency, µM (series often up to 46.2 µM), most hits filed as inhibitors | 420,000 tested, 12% active; further: nearly all actives have a fitted effect of over 55% in size
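Chicken DT40 Tdp1-/- cells stably complemented with human TDP1 were seeded at 400 cells/well in medium containing 20 nM camptothecin, exposed to pin-transferred compounds, and grown at 37 °C for at least 48 hr. Viability was read as ATP luminescence.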
Numbers stand for hits; – = inactive; ? = inconclusive; · = not tested or not shown; [ ] = dose if it differs, or a comment. Unless noted, the call rests on the fitted dose curve; in most records, active means well fitted inhibition curve with a large enough effect; inconclusive means small, poorly fitted or top-dose-only effect; inactive means flat fitted curve, though single readings scatter.

SMILES	DRD3 agonist	ClpP mod	IL1B secr inh	DRD3 antagonist	TDP1 cell noCPT	DT40 TDP1 CPT
Cc1ccc(OCc2ccc(C(=O)NCC3CCCO3)cc2)cc1C (stereo unspecified)	–	–	–	–	?	?
COc1ccc(S(=O)(=O)NCc2cccnc2)cc1C(=O)N1CCCCC1	–	·	–	–	–	–
COC(=O)c1c(C)oc2ccc(NS(=O)(=O)c3cccs3)cc12	–	–	–	?	–	?
COC(=O)Cc1c(C)c2ccc3c(c2oc1=O)CN(Cc1ccccc1Cl)CO3	–	–	·	·	?	?
O=C(c1c(F)cccc1F)N(Cc1cccs1)C1CCCC1	–	–	–	?	9.2µM	12µM
Cc1cc(Br)cn2c(Cc3ccccc3)c(-c3cccc(Cl)c3)nc12	–	–	–	-60.1	23.1µM	13µM
COc1ccc(NC(=O)c2cc(C3CC3)nc3c2c(C)nn3-c2ccccc2)cc1OC	–	–	·	·	?	?
Cc1ccc(CNC(=O)C2CCN(C(=O)N3CC(C)Oc4ccc(Cl)cc43)CC2)cc1 (stereo unspecified)	–	–	·	·	18µM	?
COc1ccc(N2C(N)=C(C#N)C(c3ccsc3)C3=C2CCCC3=O)c(OC)c1 (stereo unspecified)	–	–	–	–	–	–
CN(C)c1ccc(CN(CC2CCCO2)C(=O)c2cc3ccccc3o2)cc1 (stereo unspecified)	–	–	–	–	?	18.4µM
COc1ccc(C(=O)CCN2CCN(c3ccccc3OC)CC2)cc1	–	·	?	-83	5.2µM	3.7µM
CC1CCN(CCNC(=O)c2ccc(Cn3c(SCc4ccccc4)nc4cccnc43)cc2)CC1	–	16µM	·	·	?	?
CC1CC1C(=O)Nc1ccc(S(=O)(=O)N2CCCCC2)cc1 (stereo unspecified)	–	–	–	–	21µM	23µM
c1ccc(-c2cc(NCCN3CCCCC3)c3ccccc3n2)cc1	–	·	-99	–	16µM	23µM
Cc1ccc(C2Oc3ccccc3C3=C2C(c2cccs2)n2ncnc2N3)cc1 (stereo unspecified)	–	–	–	–	?	?
Cc1noc2ncnc(N3CCN(c4cccc(Cl)c4)CC3)c12	–	–	–	–	9.2µM	16µM
CCCCNS(=O)(=O)c1ccc2nc(SCC(=O)Nc3sccc3C#N)[nH]c2c1	–	–	–	?	?	23.1µM
CCNc1ncc2nc(-c3ccc(F)cc3)c(=O)n(CCc3ccccc3)c2n1	·	·	·	·	–	–
CCOC(=O)C1(Cc2cccc(F)c2)CCN(Cc2cnc(C)s2)CC1	–	·	–	–	23µM	26µM
CCc1nn(CC(=O)NCc2cccc(OC)c2)c(=O)c2cc3cc(F)ccc3n12	–	–	·	·	–	?
O=C(NC1CCN(Cc2ccccc2)CC1)c1c(Cl)cccc1Cl	–	–	–	–	–	–
CC(=O)N1CCc2c(sc(NC(=O)c3ccc4c(c3)OCCO4)c2C#N)C1	–	–	–	–	3.7µM	4.1µM
CC(CCc1ccccc1)NC(=O)COC(=O)c1cccc2ccccc12 (stereo unspecified)	–	25µM	–	–	–	–
CN(Cc1ccccc1)C(=O)c1ccccc1-c1ccccc1	–	·	–	–	?	–
Cn1c(=O)c2c(SCC(=O)Nc3ccccc3F)nc(-c3ccccc3F)nc2n(C)c1=O	–	–	–	–	15µM	?
SMILES	DRD3 agonist	ClpP mod	IL1B secr inh	DRD3 antagonist	TDP1 cell noCPT	DT40 TDP1 CPT
CC(=O)NCCc1nc2ccccc2n1CCCCOc1ccc(Cl)cc1	–	–	·	·	15µM	21µM
COc1ccc(Br)cc1C(=O)Nc1ccc(Cc2ccncc2)cc1	–	–	?	–	?	?
CC(=O)N1CCOc2ccc(S(=O)(=O)NCc3ccc(F)cc3)cc21	–	–	–	–	–	–
COc1ccc(S(=O)(=O)N2CCC3(CC2)OCCN3S(=O)(=O)c2ccc(C)cc2)cc1OC	–	–	–	–	–	–
Cc1ccc(C(=O)Nc2cccc(C(O)c3ccccc3)c2)cc1 (stereo unspecified)	–	–	-51.5	–	?	–
O=C(O)c1cccc(NC(=O)C2CC(=O)N(Cc3ccccc3)C2)c1 (stereo unspecified)	–	–	–	-51	–	–
Cc1ccc([N+](=O)[O-])c(OCCCN2CCCCCC2)c1	–	–	–	?	?	?
CCOC(=O)c1c(C)oc2ncnc(Nc3ccc(F)cc3Cl)c12	–	–	·	·	–	–
CC(=O)Nc1cccc(Oc2nc(-c3ccccn3)nc3ccccc23)c1	–	·	·	–	?	?
Cc1[nH]n(-c2ccc([N+](=O)[O-])cc2)c(=O)c1C=NCCN1CCN(C(=O)C(C)C)CC1	–	–	–	–	16µM	12µM
O=C(NC(=S)Nc1cccc(O)c1)c1cncc(Br)c1	–	·	·	–	–	–
N[C@@H](C(=O)O)c1ccc(O)c(C(=O)O)c1	·	·	·	·	–	–
O=C(Nc1ccc(N2CCN(C(=O)c3ccco3)CC2)cc1)c1cc(Br)ccc1Cl	–	–	?	–	?	?
C=CCNC(=O)c1ccc([N+](=O)[O-])c(Cl)c1	–	·	–	–	–	–
CC(=O)N1CCN(C(=O)CCc2cc(C(C)(C)C)c(O)c(C(C)(C)C)c2)CC1	–	–	–	–	–	–
CC(C)(C)NC(=O)COC(=O)c1ccccc1OCC(=O)Nc1ccc(Br)cc1	–	·	–	–	–	–
O=C(Cn1cccc1C(=O)c1ccccc1)NCc1ccccc1Cl	–	–	–	–	–	–
O=C(Nc1nnc(C2CC2)s1)c1cccnc1Oc1ccc(Cl)cc1	–	–	–	–	–	–
